Consider 19 compounds from the supplement of paper PMC9254222.

This assay relates to HEK293T (UBE3A T485A transfected, BAR Wnt reporter). Kind of assay: Wnt reporter firefly/Renilla luciferase ratio relative to plate median (fold (linear ratio)); higher = more Wnt/beta-catenin reporter activation. The settings on record: 24 h. In a few lines: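 HEK293T cells carrying a transfected BAR firefly luciferase Wnt reporter, TK-Renilla and an expression plasmid were exposed to chemicals at 0.01–100 uM for 24 h, with dosing four hours after transfection. Readout used Dual-Glo luciferase. The firefly/Renilla ratio defined Wnt activity and raw Renilla defined cell health, each median-centred per plate. Figures are means of four biological replicates.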

In all, about 1,100 compounds were measured (“Wnt reporter firefly/Renilla luciferase ratio relative to plate median”: median about 1.1, highest 2% from about 1.6 on). Many of the other results were omitted from the sample, so the highest values are more common in it than they were.

As to `O=[N+]([O-])C(CO)(CO)CO` [2-(Hydroxymethyl)-2-nitro-1,3-propanediol], the “Wnt reporter firefly/Renilla luciferase ratio” value came out at 0.982 (concentration: 0.1 uM), 1.11 (concentration: 1 uM), 1.27 (concentration: 10 uM) and 1.27 (concentration: 100 uM).
For `O=c1nc(-c2ccc(C(F)(F)F)cc2)[nH]c2c1CSCC2`, the “Wnt reporter firefly/Renilla luciferase ratio” value (concentration: 0.01 uM) was determined as 0.923; the “Wnt reporter firefly/Renilla luciferase ratio” value (concentration: 0.1 uM) was found to be 0.688; the “Wnt reporter firefly/Renilla luciferase ratio” value (concentration: 1 uM) was 0.648; the “Wnt reporter firefly/Renilla luciferase ratio” value (concentration: 10 uM) stood at 0.664; the “Wnt reporter firefly/Renilla luciferase ratio” value (concentration: 100 uM) is 0.578.
Regarding `O=C(O)C1(C(=O)Nc2ccc(Cl)cc2Cl)CC1` [Cyclanilide], the “Wnt reporter firefly/Renilla luciferase ratio” value worked out at 1.46 (concentration: 0.01 uM); 1.6 (concentration: 0.1 uM); 1.16 (concentration: 1 uM); 1.53 (concentration: 10 uM); 0.874 (concentration: 100 uM).
With `C=C(C)C(N)=O` [Methacrylamide], the “Wnt reporter firefly/Renilla luciferase ratio” value worked out at 1.22 (concentration: 0.1 uM), 1.04 (concentration: 1 uM), 1.05 (concentration: 10 uM) and 1.25 (concentration: 100 uM).
Take `CCCCC(CC)COC(=O)CCCCCCCC(=O)OCC(CC)CCCC` (stereo not drawn) [Bis(2-ethylhexyl) nonanedioate]: the “Wnt reporter firefly/Renilla luciferase ratio” value reads like this: (concentration: 0.1 uM) 1.04; (concentration: 1 uM) 0.979; (concentration: 10 uM) 1.33; (concentration: 100 uM) 1.24.
Taken in the same sequence, the figures for `CCOCCOCCOCCO` [2-[2-(2-Ethoxyethoxy)ethoxy]ethanol] were 0.979, 0.929, 1.01 and 1.62.
For `c1ccc(C(O[C@@H]2CCCN(CCc3ccc4c(c3)OCO4)C2)c2ccccc2)cc1` [Zamifenacin] the same measures were 1.15, 1.05, 0.996 and 1.13.
For `CNCc1ccc(NC(=O)c2c[nH]c3c2C(=O)CCC3)cc1` the same measures were 1.24, 1.06, 1.69 and 0.318.
As to `OCC(O)CO` [Glycerol], the “Wnt reporter firefly/Renilla luciferase ratio” value by setting is: (concentration: 0.1 uM) 1.1; (concentration: 1 uM) 0.905; (concentration: 10 uM) 1.05; (concentration: 100 uM) 1.04.
For `CCCCC(CC)COC(=O)CC(C(=O)OCC(CC)CCCC)S(=O)(=O)[O-].[Na+]` (configuration not stated) [Docusate sodium] the same measures were 0.824, 1.14, 0.946 and 0.789.
Taken in the same sequence, the figures for `Sc1nc2ccccc2s1` [2-Mercaptobenzothiazole] were 1.39, 1.62, 1.3 and 1.69.
Turning to `CC(=O)O` [Acetic acid], the “Wnt reporter firefly/Renilla luciferase ratio” value is, setting by setting: (concentration: 0.1 uM) 1.13; (concentration: 1 uM) 1.09; (concentration: 10 uM) 1.46; (concentration: 100 uM) 1.17.
Regarding `[Cl-].c1ccc(C[n+]2cccc3ccccc32)cc1` [1-Benzylquinolinium chloride], the “Wnt reporter firefly/Renilla luciferase ratio” value (concentration: 0.1 uM) was 0.993, the “Wnt reporter firefly/Renilla luciferase ratio” value (concentration: 1 uM) is 0.903 and the “Wnt reporter firefly/Renilla luciferase ratio” value (concentration: 10 uM) came to 1.05.
As for `O=C([N-]S(=O)(=O)/C=C/c1ccccc1)c1ccc(F)cc1Cl.[Na+]`, the “Wnt reporter firefly/Renilla luciferase ratio” value stood at 1.15 (concentration: 0.1 uM), 1.07 (concentration: 1 uM), 0.657 (concentration: 10 uM) and 0.3 (concentration: 100 uM).
Taken in the same sequence, the figures for `CC[C@H](C)[C@@H](C(=O)O)n1sc2ccccc2c1=O` were 0.996, 0.949, 0.684 and 0.568.
For `CC[C@@H]1C[C@H](N(Cc2cc(C(F)(F)F)cc(C(F)(F)F)c2)C(C)=O)c2cc(C(F)(F)F)ccc2N1C(=O)OC(C)C` the same measures were 0.973, 1.26, 1.2 and 1.01.
For `CCCCCCC(=O)O` [Heptanoic acid], the “Wnt reporter firefly/Renilla luciferase ratio” value runs as follows: (concentration: 0.1 uM) 1.02; (concentration: 1 uM) 1.15; (concentration: 10 uM) 1.07; (concentration: 100 uM) 0.917.
For `CCCCCCC(C=O)=Cc1ccccc1` [2-Benzylideneoctanal] the same measures were 0.942, 0.906, 0.822 and 0.757.
For `CC#C[C@]1(O)CC[C@H]2[C@@H]3CCC4=CC(=O)CCC4=C3[C@@H](c3ccc(N(C)C)cc3)C[C@@]21C` [Mifepristone] the same measures were 0.957, 0.893, 0.624 and 0.0932.
